This is one part of a sample in which hits are shown more often than they occur.
FECH inh = blocks human mitochondrial ferrochelatase activity. purified FECH, Ni-mesoporphyrin absorbance 550 nm. calls only at 10 µM (by protocol). hit rate 3.3% among 20,000;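 active means enzyme reaction rate more than 3 SD below the solvent-only control wells on the same plate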;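 further: lower slope than DMSO wells means FECH inhibition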
Target sequence (P22830 whole entry, looked up): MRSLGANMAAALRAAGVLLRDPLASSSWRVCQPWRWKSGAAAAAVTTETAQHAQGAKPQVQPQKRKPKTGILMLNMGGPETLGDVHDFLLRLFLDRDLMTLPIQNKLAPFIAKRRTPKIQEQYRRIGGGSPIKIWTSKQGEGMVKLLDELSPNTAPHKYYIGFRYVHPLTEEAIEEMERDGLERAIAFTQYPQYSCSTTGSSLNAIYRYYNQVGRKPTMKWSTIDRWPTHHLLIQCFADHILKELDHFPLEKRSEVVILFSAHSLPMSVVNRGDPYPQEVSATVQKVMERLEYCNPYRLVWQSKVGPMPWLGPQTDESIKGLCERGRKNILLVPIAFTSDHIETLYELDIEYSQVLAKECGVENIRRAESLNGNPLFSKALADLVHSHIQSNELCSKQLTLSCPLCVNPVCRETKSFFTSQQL
* = called active by the depositor; i = inactive; + = active, no number.

SMILES	FECH inh
CCCc1nc2nc[nH]n2c(=O)c1NC(=O)Nc1ccc(Br)c(C)c1	+
COC(=O)c1ccc(NC(=O)c2nc3ccccc3n(C)c2=O)cc1	i
O=C(NC1CC(=O)N(c2ccccc2)C1)c1ccc(Br)o1 (centres undefined)	i
CC(c1ccccn1)N(C)Cc1nc2ccccc2n1C(C)C (centres undefined)	i
CCc1cc(Sc2ccc(NC(=O)Nc3ccc(Br)cc3)cc2)n2ncnc2n1	+
CN1CCN2C[C@@H](NC(=O)c3cc4ncc(CCO)cn4n3)C[C@H]2C1	i
CCCc1nc2nc[nH]n2c(=O)c1NC(=O)Nc1ccc(C(=O)OCC)cc1	i
COc1ccc(OC)c(CNC(=O)c2cc3n(n2)CC(C)(C(=O)NCc2ccc(C)cc2)N(C)C3=O)c1 (centres undefined)	i
CCOc1ccc(Cn2c(=O)c3cnc(C)nc3n(C)c2=O)cc1-n1nc2ccccc2n1	i
Cc1ccc(Cn2c(CNC(=O)c3cccnc3)nc3cccnc32)cc1	+
CCN(CC)C(=O)C1CCC(Cn2c(=O)c3sccc3n(CC(=O)NC(C)C)c2=O)CC1 (centres undefined)	i
CCCCNC(=O)CSC1=NS(=O)(=O)c2ccccc2N1CC	+
Cc1ccc(OCC(=O)Nc2cccc(OCc3cc(=O)n4ccc(C)cc4n3)c2)cc1	i
COc1ccccc1CNC(=O)c1[nH]cnc1C(=O)NC1CCCc2ccccc21 (centres undefined)	+
O=C1OCCCN1CCn1cnc(-c2ccccc2)c1-c1cccnc1	i
CCc1ccc(S(=O)(=O)N2CCN(c3nc(C)cc(N4CCCC4)n3)CC2)cc1	i
CCCc1cc(=O)n2[nH]c(CNc3cc(Cl)ccc3C)nc2n1	+
CC(C)NCc1cc(=O)n2[nH]c(NCc3ccc(F)cc3)nc2n1	i
COc1ccccc1NCc1cc(=O)n2[nH]c(-c3ccc(C(C)(C)C)cc3)nc2n1	i
Cc1ccc(CN2CCCN(CC(=O)NCc3ccc(F)cc3)S2(=O)=O)cc1	i
COc1ccc(OCC(=O)Nc2cc(C)nn2-c2ncnc3c2cnn3-c2cccc(Cl)c2)cc1	i
COc1ccc(-c2ncc3c(=O)n(Cc4cccc(C)c4)c(=O)n(C)c3n2)cc1	i
Cc1cc(C)n2nc(CN(C(=O)C3CCCCC3)c3ccc(Cl)cc3)nc2n1	+
CC(=O)NCCC1CN(Cc2cccc(-n3cccn3)c2)CCO1 (centres undefined)	i
Cc1cccc(-n2c(CN3CCN(S(=O)(=O)c4cccs4)CC3)nc3cccnc32)c1	i
SMILES	FECH inh
Cc1ccc(S(=O)(=O)[C@H]2CS(=O)(=O)C[C@@H]2NCCc2ccc(S(N)(=O)=O)cc2)cc1	i
CCCc1cc(=O)n2[nH]c(CNc3cccc(OC)c3)nc2n1	+
Cc1nc2c(C(=O)Nc3c(C)cnn3Cc3ccccc3Cl)cccc2[nH]1	i
CCN(CC)c1nc(Nc2ccccc2)c2cnn(-c3ccccc3)c2n1	i
CCc1c(C)nc2ncnn2c1Sc1ccc(NC(=O)Nc2ccc(F)c(Cl)c2)cc1	i
Cc1ccc(Cl)cc1NCc1cc(=O)n2[nH]c(-c3ccc(C(C)(C)C)cc3)nc2n1	+
CCN1C(=O)c2ccccc2Sc2cc(-c3noc(CNC(=O)c4ccco4)n3)ccc21	i
O=C(CN1CCCN(Cc2ccccc2Cl)S1(=O)=O)Nc1cc(F)ccc1F	i
Cc1ccc(N2C(=O)CCS2(=O)=O)cc1S(=O)(=O)N1CCN(c2ccccc2)CC1	i
Cc1ccc(NCc2cc(=O)n3[nH]c(-c4ccc(C(C)(C)C)cc4)nc3n2)c(C)c1	+
O=c1c2c(nc3nc(CNc4ccc(F)cc4)[nH]n13)CCC2	+
O=S(=O)(NCc1ccccc1)N1CCCC(OCc2ccccn2)C1 (centres undefined)	i
COc1ccc2[nH]c(CNC(=O)CC(=O)Nc3cc(C)ccc3C)cc2c1	i
COc1ccc(NS(=O)(=O)c2ccc(N)c(S(N)(=O)=O)c2)cc1	+
CCS(=O)(=O)N1CCN(c2cc(-c3cccc(OC)c3)ncn2)CC1	i
COCC(c1ccccn1)N(C)Cc1cnc2c(-c3ccccc3)cnn2c1 (centres undefined)	i
CCc1c(C)nc(SCc2nc(-c3ccccc3C)oc2C)[nH]c1=O	i
CCc1ccc(C2=C(C)C(=O)N(CC(=O)Nc3cc(Cl)ccc3OC)S2(=O)=O)cc1	i
Cc1ccc(Cl)cc1NCc1cc(=O)n2[nH]c(-c3ccccc3C)nc2n1	+
CCc1ccc(C2=C(C)C(=O)N(CC(=O)NCc3cccs3)S2(=O)=O)cc1	i
Clc1ccccc1CCNc1ncnc2oc3c(c12)CCCC3	+
CCCNC(=O)c1[nH]cnc1C(=O)NC(c1ccccc1)c1ccccc1	i
O=S(=O)(NCc1nc2cccnc2n1C1CCCCC1)c1ccc(Cl)cc1	i
Cc1ccc2cc(-c3noc(CCC(=O)Nc4ccc(C)c(C)c4)n3)c(=O)[nH]c2c1	i
CCCN1CC(NC(=O)c2ccc(-n3cnnc3)cc2)CC1=O (centres undefined)	i
SMILES	FECH inh
Cc1ccc(CN2c3ccccc3-c3nc(SCC(=O)Nc4ccc(C)c(Cl)c4)ncc3S2(=O)=O)cc1	i
Cc1ccc(CN2CCN(CC(=O)Nc3cccc(Cl)c3C)S2(=O)=O)cc1	i
CC(NC(=O)c1ccc(CN2C(=O)CCn3nc(-c4ccccc4)cc32)cc1)C(=O)N1CCCCC1 (centres undefined)	i
O=C(NCc1ccccc1)c1nc[nH]c1C(=O)N1CCC(Cc2ccccc2)CC1	i
Cc1cnc(CN(C)CC(=O)Nc2cccc(F)c2C)[nH]1	+
Cc1ccc(NC(=O)CN2CCCC(OCc3ccccn3)C2)cc1C (centres undefined)	+
CCOc1ccc(Nc2nc(N3CCCC3)nc3c2cnn3-c2ccccc2)cc1	i
CCc1ccccc1NC(=O)NCCn1c(-c2ccncc2)nc2cccnc21	i
CCc1nc2nc(C)c(NC(=O)Nc3ccc(F)c(Cl)c3)c(=O)n2[nH]1	i
O=C1CC(NC(=O)CCc2cn3ccccc3n2)c2ccccc2N1 (centres undefined)	i
CCOc1ccc(NC(=O)CN2CCCN(Cc3cccc(Cl)c3)S2(=O)=O)cc1	+
CNc1nc(N2CCC(Cc3nnc(SC)n3C)CC2)nc2c1CCC2	+
CCc1ccc(S(=O)(=O)NCc2nc3cccnc3n2Cc2ccc(F)cc2)cc1	i
COc1ccccc1-n1nc(C(C)C)nc1Cc1cc(C)no1	i
Cc1oc2ncnc(N3CCOCC3)c2c1C(=O)Nc1ccc(S(N)(=O)=O)cc1	i
CC(=O)Nc1ccc2nc(-c3[nH]cnc3-c3ccccc3)ccc2c1	i
CC(C)NC(=O)c1ccccc1NC(=O)CN1c2ccc(C(C)C)cc2-c2ccccc2S1(=O)=O	i
CCN1CCN(C(=O)CN2c3ccc(Br)cc3-c3ccccc3S2(=O)=O)CC1	i
